Experimental findings from publication PMC5540273 (PLoS ONE, 2017) are described below.
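Also: KINOMEscan kinase panel screen.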

This test has as its system EPHA5. As to conditions: concentration: 1 μM, replicates: in singlicate; n = 1.
On to `Cc1ccc(C(=O)Nc2ccc(Nc3ccnc4cc(-c5nccs5)ccc34)cc2O)cc1.Cl` [GW494702], for which the “%Inh” value was determined as 0%.
In the case of `CC(C)c1nc(-c2cccc(NS(=O)(=O)c3c(F)cccc3F)c2F)c(-c2ccnc(Nc3ccc(N4CCOCC4)nc3)n2)s1` [GSK2008607] it was 0%; in that of `Cl.c1ccc(-c2ccc3c(Nc4ccc5[nH]ccc5c4)ccnc3c2)nc1` [GW440138], 0%.
In the case of `Nc1ncc(-c2cccnc2)c2scc(-c3ccc4c(c3)CCN4C(=O)Cc3ccccc3)c12` [GSK683281] it was 0%; in that of `COc1cc(Nc2nccc(-c3c(-c4cccc(NC(=O)c5c(F)cccc5F)c4)nn4ccccc34)n2)cc(OC)c1OC` [GSK323521], 21%.
The result for `CCc1ccc(-c2ccc3c(c2)-c2c(cnn2C)S(=O)(=O)N3C)cc1` reads 8%; that for `COC(=O)Nc1nc2cc(Oc3ccc(NC(=O)Nc4cc(C(F)(F)F)ccc4F)cn3)ccc2[nH]1.Cl.Cl` [GW681170], 43%.
Regarding `Cc1occc1-c1ncc(OC[C@@H](N)Cc2c[nH]c3ccccc23)cc1-c1ccc2[nH]nc(C)c2c1.O=C(O)C(F)(F)F` [GSK682037], the “%Inh” value is recorded as 0%.
The result for `O=C(Nc1cccc(Oc2ccc3nc(NC(=O)C4CC4)cn3n2)c1)c1ccccc1C(F)(F)F` reads 0%; that for `CSc1cccc2c(-c3ccncn3)c(-c3ccc(F)cc3)nn12` [GW514786], 0%.
The result for `COc1cc(Nc2ncc3c(C)nc(-c4cc5ccccc5[nH]4)n3n2)cc(OC)c1OC` [GW869516] reads 16%; that for `O=C(Nc1cccc(-c2nn3ccccc3c2-c2ccnc(Nc3cccc(C(F)(F)F)c3)n2)c1)c1c(F)cccc1F` [GSK292658], 0%; that for `CNC(=O)c1ccccc1Nc1nc(Nc2ccc(N3CCOCC3)cc2)ncc1Cl.Cl` [GSK1576028], 0%.
The result for `Cl.c1ccc(-c2ccc3c(Nc4ccc5[nH]ncc5c4)ccnc3c2)nc1` [GW440137] reads 0%; that for `Cl.Cl.NCC(NC(=O)c1cc(-c2ccccc2)c(-c2ccnc3[nH]ccc23)s1)c1ccccc1` (stereo not shown) [GSK1321561], 6%.
On to `COc1cc2c(cc1OCCN1CCNCC1)ncc1c3ccc(C#N)cc3[nH]c21`, for which the “%Inh” value is given as 2%.
The result for `CCn1c(-c2nonc2N)nc2c(C#CC(C)(C)O)ncc(OCCCCN)c21.O=C(O)C(F)(F)F.O=C(O)C(F)(F)F` [GSK507274] reads 0%; that for `COc1cc(Nc2nccc(-c3c(-c4cccc(NC(=O)c5c(F)cccc5F)c4)nn4ncccc34)n2)cc(OC)c1OC` [GSK327238], 0%.
In the case of `COc1cc(Nc2nccc(N3CCC(NC(=O)Nc4cccc(C(C)=O)c4)C3)n2)cc(OC)c1OC` (stereo not shown) [GSK1379753] it was 0%; in that of `CN(C)S(=O)(=O)c1cc(-c2ccc3nccc(-c4cccc(S(N)(=O)=O)c4)c3c2)cnc1N` [GSK1669921], 0%.
For the molecule `COCCOCCOc1cc2ncc3c4ccc(C#N)cc4[nH]c3c2cc1OC`, the “%Inh” value is given as 11%.
As to `Nc1n[nH]c2cnc(-c3ccccc3)cc12` [SB-642124], the “%Inh” value turned out to be 0%.
The result for `CN1CCN(CCCNc2nccc(-c3c(-c4ccc(F)cc4)nn4cc(C(F)(F)F)ccc34)n2)CC1` [GW621581] reads 0%.
Take `Nc1ncnc2c1nc(-c1ccccc1)n2-c1ccccc1` [SKF-97293]: the “%Inh” value worked out at 13%.
The result for `Cl.NC(=O)c1cccc(Nc2nccc(Nc3ccc(Oc4c(Cl)cccc4Cl)c(Cl)c3)n2)c1` [GW659009] reads 0%; that for `Cc1ccc(F)c(C(=O)Nc2cccc(-c3nn4ccccc4c3-c3ccnc(Nc4cccc(F)c4)n3)c2)c1F` [GSK361061], 1%.
Consider `COc1cccc(-c2ccc3c(NC(=O)C4CC4)n[nH]c3n2)c1` [SB-710903], for which the “%Inh” value is 0%.
The result for `CC(=O)N1CCN(c2ccc(Nc3nccc(-c4sc(C(C)C)nc4-c4cccc(NS(=O)(=O)c5cccc(Cl)c5)c4)n3)cn2)CC1` [GSK1660437] reads 99.6%.
In the case of `C[C@@H]1CC[C@@H](C(=O)Nc2ccccc2)CN1c1cc(-c2ccc3c(N)n[nH]c3c2)nc(N)n1` [GSK2286062] it was 0%; in that of `Clc1ccc(-c2nn3ncccc3c2-c2ccnc(Nc3ccc4c(c3)OCCO4)n2)cc1` [GW829116], 19%.
The result for `Cc1ccc(C(=O)N2CC[C@@H](O)C2)cc1-n1c(C)cc(OCc2ccc(F)cc2F)c(Br)c1=O` reads 0%; that for `CC(=O)Nc1nc2cnc(Nc3cc(NC(=O)c4cccc(C5(C#N)CC5)c4Cl)ccc3C)nc2s1`, 3%.
For `c1ccc(-c2cnc3nccnn23)cc1` [AH20685], the “%Inh” value is reported as 0%.
In the case of `CCn1c(-c2nonc2N)nc2c(C#CC(C)(C)O)nc(OC[C@H](N)c3ccccc3)cc21` [GSK943949], the “%Inh” value is 0%.
The result for `Cl.Cl.NCC(C(=O)Nc1cc(Br)c(-c2ccnc3[nH]ccc23)s1)c1ccccc1` (stereo not shown) [GSK1269851] reads 0%; that for `COc1cccc(C2=C(Nc3ccc(Cl)c(C(=O)O)c3)C(=O)NC2=O)c1` [SB-390769], 0%; that for `Cc1cccc(Nc2nc(N[C@H]3CCNC3)ncc2C(N)=O)c1.Cl` [GSK2197149], 0%.
